Assay outcomes from PubChem BioAssay.
hNpr1 antagonist: human Npr1 receptor antagonism | P16066 | HEK293 hNpr1 GloSensor cGMP, ANP-stimulated luminescence | Potency, µM (highest dose often 46.3 µM), inactives show at the highest dose activity change, negative = inhibition, most hits filed as inhibitors | actives 1.6% (n = 76,000) | AID 1347048; calls by dose curve; further: on the % scale 0 is the no-effect control and ±100 the full control effect; nearly all actives have a fitted effect of over 60% in size
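Compound pre-incubated 30 min at room temperature on GloSensor-loaded HEK293 cells stably carrying hNpr1 and the pGS-40F cGMP biosensor. Stimulation uses hNppA at 0.1 nM final; luminescence is taken at baseline and 20 min post-agonist.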
NIH3T3 tox: cytotoxic compounds in NIH 3T3 cells; NIH 3T3 viability, CellTiter-Glo ATP luminescence, 48-72 h; Potency, µM (doses to about 96.7 µM), for inactives: at the top dose activity change, negative = cytotoxicity, hits mostly inhibitors; actives 4.3% (n = 94,000); AID 1345082; further: on the % scale 0 is the no-effect control and ±100 the full control effect; nearly all actives have a fitted effect of over 55% in size
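ATP-dependent luminescence (CellTiter-Glo) served as the viability signal for NIH 3T3 cells treated with compound for 48 or 72 hr at 37 °C.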
Luciferase inh: Photinus pyralis luciferase inhibition; Potency, µM (series often up to 115 µM), most hits filed as inhibitors; P08659; actives 2.5% (n = 76,000); AID 1347043; purified P. pyralis luciferase, luminescence, biochemical; further: on the % scale 0 is the no-effect control and ±100 the full control effect; nearly all actives have a fitted effect of over 65% in size
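Luminescence read by CCD imaging after purified firefly luciferase (10nM final) was added to substrate buffer holding 10uM D-luciferin and 10uM ATP, pH 7.5, pre-dosed with compound.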
HEK293 tox: kills HEK 293 cells; actives 6.6% (n = 94,000); HEK 293 viability, ATP luminescence (CellTiter-Glo), 48-72 h; Potency, µM (highest dose often 115 µM), for inactives: top-dose activity change, negative = cytotoxicity, usual class: inhibitors; further: on the % scale 0 is the no-effect control and ±100 the full control effect; nearly all actives have a fitted effect of over 60% in size
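HEK 293 cells seeded at 250 cells/well were exposed to compound for 48 or 72 hr at 37 degree Celsius. Viability taken as ATP content by CellTiter-Glo luminescence.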
Npr1 antag conf: hNpr1 antagonism, confirmation assay. shares compounds with hNpr1 antagonist. HEK293 hNpr1 cGMP GloSensor luminescence, ANP-stimulated. Potency, µM (highest dose often 57.6 µM), inactives show at the top dose activity change, negative = inhibition, hits mostly inhibitors. actives 76% (n = 1,400); calls by dose curve; further: nearly all actives have a fitted effect of over 70% in size
Npr2 selectivity: hNpr2 antagonism, selectivity versus Npr1. shares compounds with hNpr1 antagonist. HEK293 hNpr2 GloSensor cGMP luminescence, CNP-stimulated. Potency, µM (series often up to 57.6 µM), without a hit: top-dose activity change, negative = inhibition, hits mostly inhibitors. actives 67% (n = 1,400). AID 1347046; calls by dose curve; further: nearly all actives have a fitted effect of over 70% in size
FLuc inh counter: inhibits firefly luciferase, false Npr1 antagonist flag; AID 1347047; actives 0.7% (n = 1,400); Potency, µM (top dose mostly 57.6 µM), without a hit: at the top dose activity change, negative = inhibition, hits mostly inhibitors; purified FLuc enzyme, luminescence, Km substrate; shares compounds with hNpr1 antagonist; further: 0% is about no effect
GloSensor cGMP: control cell line activity, Npr1 antagonist counter-screen; Potency, µM (series often up to 57.6 µM), for inactives: top-dose activity change, negative = inhibition, hits mostly inhibitors; actives 69% (n = 1,400); shares compounds with hNpr1 antagonist; HEK293 GloSensor cGMP, SNP-stimulated, luminescence; calls by dose curve; further: on the % scale 0 is the no-effect control and ±100 the full control effect; nearly all actives have a fitted effect of over 70% in size
Active calls of the source: *; [ ] = another dose, or the depositor's remark. Sampled rows, rich in hits. Any-hit rate of the full collection: about 11%. Unless noted, the call rests on the fitted dose curve; in most records, active means well fitted curve in the direction sought with a large enough effect; inconclusive means small, poorly fitted or top-dose-only effect, or another doubt; inactive means no such curve, though single readings can be large; an effect the other way counts as inactive or inconclusive. Potency means the concentration at half of the fitted maximal effect.

Screening CCCNC(=O)N1CCC(Oc2ccccc2-c2nc(-c3ccncc3)no2)C1 (stereo not drawn) returned hNpr1 antagonist 4.7%, NIH3T3 tox inconclusive, Luciferase inh inactive and HEK293 tox -20.7%.
COCc1ccc2c(c1)c(OC(C)(C)C(=O)NCCCn1ccnc1)nn2CCC(C)C was read as hNpr1 antagonist -0.2%, NIH3T3 tox inconclusive, Luciferase inh inactive and HEK293 tox -8.7%.
O=C(c1cccc2[nH]ccc12)N1CCC2(CC1)N=C(c1ccc(Cl)cc1)NO2 was read as hNpr1 antagonist 11.2µM*, NIH3T3 tox inconclusive, Luciferase inh inactive, HEK293 tox inconclusive, Npr1 antag conf 19.3µM*, Npr2 selectivity 21.7µM*, FLuc inh counter -15.9% and GloSensor cGMP 17.2µM*.
For Cn1cc(-c2cccc(O)c2)c2nc(COc3ccc(Cl)cc3)cn2c1=O the results were hNpr1 antagonist 35.5µM*, NIH3T3 tox inconclusive, Luciferase inh inactive, HEK293 tox 31.6µM*, Npr1 antag conf 39.6µM*, Npr2 selectivity inconclusive, FLuc inh counter -27.2%[86.2 µM] and GloSensor cGMP 35.3µM*.
CC1Oc2ccc(NC(=O)c3ccccc3Cl)cc2CN(Cc2ccc3c(c2)OCO3)C1=O (stereo not drawn) was read as hNpr1 antagonist -23.9%, NIH3T3 tox inconclusive, Luciferase inh inactive and HEK293 tox inconclusive.
For CC(=O)Nc1ccc(S(=O)(=O)N[C@H]2CO[C@H]3[C@@H]2OC[C@H]3OC(=O)Nc2cccc3ccccc23)cc1 the results were hNpr1 antagonist -28.4%, NIH3T3 tox inconclusive, Luciferase inh inactive, HEK293 tox -19.7%, Npr1 antag conf -3.3%, Npr2 selectivity -1.8%, FLuc inh counter -3.0% and GloSensor cGMP -0.9%.
`O=C(c1cccc(Br)c1)N1CCN(c2cc(-c3ccc(Cl)cc3)[nH]n2)CC1` gave hNpr1 antagonist inconclusive, NIH3T3 tox 31.6µM*, Luciferase inh inactive, HEK293 tox 39.8µM*, Npr1 antag conf 24.3µM*, Npr2 selectivity inconclusive, FLuc inh counter -1.3% and GloSensor cGMP inconclusive.
Screening Cc1cnc(-c2ccccc2)n1CCNC(=O)C(C)c1ccccc1 (stereo not drawn) returned NIH3T3 tox -24.0% and HEK293 tox -23.4%.
Screening COc1ccc(S(=O)(=O)N2CCc3c(C(=O)NCc4cccc(F)c4)cccc32)cc1 returned hNpr1 antagonist inconclusive, NIH3T3 tox -25.2%, Luciferase inh inactive, HEK293 tox inconclusive, Npr1 antag conf inconclusive, Npr2 selectivity inconclusive, FLuc inh counter -12.8% and GloSensor cGMP inconclusive.
`Cc1cc(C(=O)Nc2cccc(-c3nnc4n3CCCC4)c2)n[nH]1` gave hNpr1 antagonist inconclusive, NIH3T3 tox -12.9%, Luciferase inh inactive, HEK293 tox -10.8%, Npr1 antag conf inconclusive, Npr2 selectivity inconclusive, FLuc inh counter -16.5% and GloSensor cGMP inconclusive.
CC(C)NC(=O)c1ccc2oc(-c3ccncc3)nc2c1 was read as NIH3T3 tox -29.9%[138 µM] and HEK293 tox inconclusive.
Screening Cc1cccc(N(C)c2ccc3nnc(-c4cc(C#N)ccn4)n3n2)c1 returned hNpr1 antagonist inconclusive, NIH3T3 tox inconclusive, Luciferase inh inactive and HEK293 tox inconclusive.
`O=C(c1cc(F)cc(F)c1)N1CCC(Cc2nc(-c3ccccc3)no2)CC1` gave hNpr1 antagonist 7.08µM*, NIH3T3 tox inconclusive, Luciferase inh inactive, HEK293 tox inconclusive, Npr1 antag conf 6.11µM*, Npr2 selectivity 6.11µM*, FLuc inh counter -1.7% and GloSensor cGMP 5.44µM*.
`COc1ccc(-c2noc([C@@H]3C[C@H](NS(=O)(=O)c4ccc5ccccc5c4)CN3C)n2)cc1` gave hNpr1 antagonist 20µM*, NIH3T3 tox inconclusive, Luciferase inh inactive, HEK293 tox inconclusive, Npr1 antag conf 24.3µM*, Npr2 selectivity 24.3µM*, FLuc inh counter inconclusive and GloSensor cGMP 19.3µM*.
Screening O=C(c1cc(Cl)ccc1F)N1CCCN(c2cc(-c3ccccc3)[nH]n2)CC1 returned hNpr1 antagonist -19.2%, NIH3T3 tox -26.7%, Luciferase inh inactive and HEK293 tox inconclusive.
Screening O=C(Nc1ccc(Cl)cc1Cl)c1cn2c(n1)CN(C(=O)c1ccccc1)CC2 returned NIH3T3 tox inconclusive, HEK293 tox inconclusive, Npr1 antag conf 21.7µM*, Npr2 selectivity 21.7µM*, FLuc inh counter -9.7% and GloSensor cGMP 19.3µM*.
CNC(=O)c1cccc(-c2cnc3[nH]cc(CC(=O)N(C)c4ccccc4)c3c2)c1 was read as hNpr1 antagonist 28.2µM*, NIH3T3 tox 20µM*, Luciferase inh inactive, HEK293 tox 44.7µM*, Npr1 antag conf 35.3µM*, Npr2 selectivity 35.3µM*, FLuc inh counter -23.2%[86.2 µM] and GloSensor cGMP 39.6µM*.
Screening Cc1nn2c(c1-c1ccccc1-c1ccccc1)N(Cc1ccc(O)cc1)CCC2 returned hNpr1 antagonist 3.55µM*, NIH3T3 tox 8.91µM*, Luciferase inh inactive, HEK293 tox 7.94µM*, Npr1 antag conf 2.8µM*, Npr2 selectivity 4.98µM*, FLuc inh counter 1.8%[86.2 µM] and GloSensor cGMP 3.53µM*.
For FC(F)(F)c1ccc(N2C3CCC2CN(Cc2cccs2)C3)cc1 the results were NIH3T3 tox inconclusive, HEK293 tox inconclusive, Npr1 antag conf 24.1µM*, Npr2 selectivity 21.5µM*, FLuc inh counter 0.8% and GloSensor cGMP 17.1µM*.
For Cc1ccc(NC(=O)CCC2CCN(S(=O)(=O)c3ccccc3C)CC2)cc1F the results were hNpr1 antagonist inconclusive, NIH3T3 tox inconclusive, Luciferase inh inactive, HEK293 tox -51.9%, Npr1 antag conf inconclusive, Npr2 selectivity inconclusive, FLuc inh counter 3.5% and GloSensor cGMP inconclusive.
N#Cc1ccc(CN2CCc3nc(C(=O)NCc4cccc(F)c4)oc3CC2)cc1 was read as hNpr1 antagonist inconclusive, NIH3T3 tox inconclusive, Luciferase inh inactive, HEK293 tox inconclusive, Npr1 antag conf 39.6µM*, Npr2 selectivity inconclusive, FLuc inh counter 2.5%[86.2 µM] and GloSensor cGMP 31.4µM*.
